Screening data from PubChem.
Rows were chosen to be rich in hits. Some 1.1% of all compounds tested hit in one or more screens of this group.
C1s inh: human complement C1s inhibition; purified C1s, fluorogenic AMC substrate, pooled mixtures; 0.16% of 62,000 active; P09871; mean inhibition % of two 10-compound mixtures (hits give high values), % at 5 µM (by protocol);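 active = inhibition above 20% in each of the two 10-compound mixture wells holding the compound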
FXIa inh mix: inhibitors of human coagulation factor XIa, pooled mixtures; purified FXIa, fluorogenic substrate; inhibition, % at 5 µM; P03951; 0.19% of 62,000 active;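 also: each value is inhibition by a whole ten-compound pool holding the compound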
Ec RNAP inh: inhibitors of Escherichia coli RNA polymerase | inhibition, %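 (tested at 10 µM)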 | E. coli RNA polymerase, fluorescence transcription assay | AID 559 | P0A8V2 | 0.2% of 62,000 active; in the data active = inhibition above about 20%
BAP1 block: blocks human BAP1 ubiquitin-AMC hydrolysis | calls only at 20 µM | Q92560 | recombinant BAP1, Ub-AMC hydrolysis fluorescence kinetic; hits give low values | 0.48% of 72,000 active | AID 436;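 active = activity remaining at or below 50% of control, provided the compound also passes the data quality filters; inactive = the rest, including low values that fail the filters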
Target sequence (Q92560 whole entry, looked up): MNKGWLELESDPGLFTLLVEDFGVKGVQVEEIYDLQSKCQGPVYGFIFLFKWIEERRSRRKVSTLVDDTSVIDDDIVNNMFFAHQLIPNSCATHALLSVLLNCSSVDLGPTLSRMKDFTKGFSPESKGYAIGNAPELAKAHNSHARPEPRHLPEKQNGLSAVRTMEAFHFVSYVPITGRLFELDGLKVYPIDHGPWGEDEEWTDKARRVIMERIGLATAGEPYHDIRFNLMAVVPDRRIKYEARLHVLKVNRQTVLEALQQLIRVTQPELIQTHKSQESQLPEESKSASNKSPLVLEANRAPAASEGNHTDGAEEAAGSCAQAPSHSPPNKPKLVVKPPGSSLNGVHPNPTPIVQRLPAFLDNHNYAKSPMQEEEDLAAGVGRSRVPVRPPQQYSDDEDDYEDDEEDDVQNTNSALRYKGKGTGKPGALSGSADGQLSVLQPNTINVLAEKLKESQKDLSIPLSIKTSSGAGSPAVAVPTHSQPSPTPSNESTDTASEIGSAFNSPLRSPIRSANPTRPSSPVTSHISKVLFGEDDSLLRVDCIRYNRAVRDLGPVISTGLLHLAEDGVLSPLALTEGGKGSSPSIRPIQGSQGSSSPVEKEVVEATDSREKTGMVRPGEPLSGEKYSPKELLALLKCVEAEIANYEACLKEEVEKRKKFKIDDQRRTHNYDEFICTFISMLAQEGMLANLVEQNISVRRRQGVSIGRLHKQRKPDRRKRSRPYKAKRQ
FXIIa mix inh: factor XIIa (human) inhibition, mixture screen. P00748. purified FXIIa, fluorogenic substrate, pooled mixtures. inhibition, % at 5 µM. 0.2% of 62,000 active. AID 684
Cathepsin G inh: cathepsin G (human) inhibition; AID 581; P08311; 0.2% of 62,000 active; purified enzyme, AMC-tetrapeptide fluorescence, pooled mixtures; inhibition, % at 5 µM (by protocol);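 active = inhibition above 20% in each of the two mixture wells holding the compound; inactive = inhibition of 20% or less in either well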
BAP1 inh conf: confirmation of human BAP1 enzyme inhibitors; shares compounds with BAP1 block; purified BAP1, Ub-ethyl ester hydrolysis, HPLC; hits give low values; % of control activity, % at 20 µM; 8% of 310 active;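 active = percent of control activity at or below 60%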
Each line names hits and unclear results; the compound was inactive in the other large screens (follow-up assays come after a bar, where shown). Rule as the data show it, unless noted: active = inhibition above about 20% (passing the limit was not always enough); inactive = the rest.

CCc1nc(N2CCCCC2)c2oc3ccccc3c2n1	none
CC1Cc2ccccc2N1C(=O)c1cc2c(=O)n3ccccc3nc2n1C (stereo not given)	BAP1 block active | BAP1 inh conf inactive
Cc1ccc2[nH]c(=O)c(C(c3nnnn3CCc3ccccc3)N3CCOCC3)cc2c1 (stereo not given)	BAP1 block active | BAP1 inh conf inactive
Cn1cnnc1SCC(=O)Nc1ccc2nc(SCc3ccccc3)sc2c1	none
Cc1ccc(/C=c2\sc3nc(-c4ccco4)nn3c2=O)o1	none
CC1(C)CC(=O)c2cc(C(=O)NC3CCSC3=O)c(=O)n(-c3ccccc3)c2C1 (stereo not given)	BAP1 block active | BAP1 inh conf inactive
COc1ccccc1N1CCN(c2nc3ccccc3nc2C(C#N)C(=O)OC(C)C)CC1 (stereo not given)	BAP1 block active | BAP1 inh conf inactive
COc1ccccc1N1C(=O)c2ccc(C(=O)Nc3ccc(Sc4ccc([N+](=O)[O-])cc4)cc3)cc2C1=O	none (no result: C1s inh, FXIa inh mix, Ec RNAP inh, FXIIa mix inh, Cathepsin G inh)
COc1ccccc1-c1c(C)nn2c(N3CCCCCC3)cc(C)nc12	none
c1ccc(-c2nnc3sc(-c4csc5c4CCCC5)nn23)cc1	BAP1 block active | BAP1 inh conf 59
COc1ccc2nc(NC(=O)c3ccc(N)cc3)sc2c1	none (no result: C1s inh, FXIa inh mix, Ec RNAP inh, FXIIa mix inh, Cathepsin G inh)
CC(C)C(c1nnnn1Cc1ccccc1)N(Cc1ccco1)Cc1cccs1 (stereo not given)	none
CCCNc1c(N)cc(C(F)(F)F)cc1[N+](=O)[O-]	none (no result: C1s inh, FXIa inh mix, Ec RNAP inh, FXIIa mix inh, Cathepsin G inh)
O=C(CCSc1nnc2scc(-c3ccccc3)n12)Nc1nc(-c2ccccc2)ns1	BAP1 block active | BAP1 inh conf inactive
Cc1nnc(C)n1N1C(=O)c2cccc3cccc(c23)C1=O	none (not shown: BAP1 block)
COc1cc(NC(=O)c2cc3ccccc3o2)c(OC)cc1Cl	none
COC(=O)c1c(C)oc2ccc(OCC#N)cc12	none (no result: C1s inh, FXIa inh mix, Ec RNAP inh, FXIIa mix inh, Cathepsin G inh)
Cc1cccn2c(=O)c3cc(C(=O)N4CCc5ccccc54)n(C)c3nc12	BAP1 block active | BAP1 inh conf inactive
Cc1nc2cc(NC(=O)c3cccc([N+](=O)[O-])c3)ccc2s1	none (no result: C1s inh, FXIa inh mix, Ec RNAP inh, FXIIa mix inh, Cathepsin G inh)
COc1ccccc1-c1c(C)nn2c(N3CCN(c4ccccc4OC)CC3)cc(C)nc12	BAP1 block active | BAP1 inh conf inactive
COC(=O)CSc1nc2ccc(NC(=O)CSc3nnnn3Cc3ccccc3)cc2s1	BAP1 block active | BAP1 inh conf inactive
CCCCCCNC(=O)C(C#N)c1nc2ccccc2nc1N1CCCC1 (stereo not given)	BAP1 block active | BAP1 inh conf inactive
CCOC(=O)C1=C(C)NC(=S)NC1c1c(OC)ccc2ccc(OC)cc12 (stereo not given)	none (no result: C1s inh, FXIa inh mix, Ec RNAP inh, FXIIa mix inh, Cathepsin G inh)
c1ccc(-c2nnc3sc(-c4ccncc4)nn23)cc1	none
COc1ccccc1C(c1nnnn1CCc1ccccc1)N1CCN(c2ccccc2)CC1 (stereo not given)	BAP1 block active | BAP1 inh conf inactive
CC1CCc2nc(NC(=O)c3ccc(S(=O)(=O)N4CCOCC4)cc3)sc2C1 (stereo not given)	none (no result: C1s inh, FXIa inh mix, Ec RNAP inh, FXIIa mix inh, Cathepsin G inh)
O=C(c1nn2c(C(F)(F)F)c3c(nc2c1Cl)-c1ccccc1CC3)N1CCOCC1	none (no result: C1s inh, FXIa inh mix, Ec RNAP inh, FXIIa mix inh, Cathepsin G inh)
CCOc1cc2[nH]c(=O)n(Cc3cccc(OC)c3)c(=O)c2cc1OCC	BAP1 block active | BAP1 inh conf inactive
CCC(C)Sc1nc2c(cnn2-c2ccc(C)c(C)c2)c(=O)[nH]1 (stereo not given)	none
Cc1cccn2c(=O)c3cc(C(=O)N4c5ccccc5CC4C)n(C)c3nc12 (stereo not given)	none
N#Cc1nc(-c2ccccc2F)oc1NCCN1CCOCC1	BAP1 block active | BAP1 inh conf inactive
CCOC(=O)C1Cn2c(nc3c(c2=O)C2(CCCC2)Cc2ccccc2-3)S1 (stereo not given)	BAP1 block active (no result: Ec RNAP inh) | BAP1 inh conf inactive
C=CCOC(=O)C1=C(C)NC(=O)NC1c1ccccc1F (stereo not given)	none (no result: C1s inh, FXIa inh mix, Ec RNAP inh, FXIIa mix inh, Cathepsin G inh)
NC1=CC(=O)c2cccc3cccc1c23	BAP1 block active | BAP1 inh conf inactive
COc1ccc2nc(N3CCC(O)CC3)c(C#N)cc2c1	none
Cc1ccc(NC(=O)N2CCC(C(=O)NCCC3=CCCCC3)CC2)cc1	BAP1 block active | BAP1 inh conf inactive
Nc1c(C(=O)c2ccccc2)sc2nc(C3CC3)cc(-c3cccs3)c12	none (no result: C1s inh, FXIa inh mix, Ec RNAP inh, FXIIa mix inh, Cathepsin G inh)
